These results are taken from PubChem BioAssay (NCATS).

Test [1] is described as follows: Primary fluorescence-based thiol-reactive (MSTI) qHTS assay for identification of artifact compounds. (AID 1845221). Note: nearly all actives have a fitted effect of over 65% in size. Note: potency is the fitted concentration of half-maximal effect. The procedure, abridged:
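Probe: MSTI 4 uM, PBS pH 7.4, 2% DMSO. Incubation 1 h, RT, light-protected. Readout fluorescence 525/598 nm.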
In general terms: In qHTS, concentration-response curves come from the screen itself.

For test [2], the system named is Nanoluciferase (engineered Oplophorus gracilirostris luciferase). The test is described as follows: Primary Nanoluciferase (NLuc) qHTS assay for identification of artifact compounds. (AID 1845222).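 Note: NLuc secreted into diluted conditioned medium of S16 cells; series mostly up to about 54 µM.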 An outline of the steps: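 S16 cell supernatant NLuc, 1:55; cpds qHTS; 15 min RT dark; Nano-Glo substrate 1:100, 5 min; luminescence; Hill fit of % inhibition.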
Test [3] is described as follows: Primary redox qHTS assay for identification of artifact compounds. (AID 1845223). An outline of the steps:
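Redox-cycling detection via DTT (250 uM final) oxidation coupled to Amplex Red (25 uM)/HRP (250 mU/mL) in HBSS. 15 min preincubation plus 30 min after DTT, room temperature. Ex/Em 525/598 nm; 4-parameter Hill fit against DMSO and 10 uM DA3003.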

Test [4] can be described thus: Quantitative High-Throughput drug screen in 47 multiple myeloma cell lines against the NCATS MIPE library collection: Delta47_JCRB cell viability assay (AID 1918925; note: potency is the fitted concentration of half-maximal effect; nearly all actives have a fitted effect of over 45% in size). An outline of the steps: (§1)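 CellTiter-Glo luminescence (ATP) after 48 h compound exposure, 37C/5% CO2; 500 cells/well; MIPE 4.0 approved/investigational drugs pinned in; DMSO = 100%, media only = 0% viability.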

Test [5] can be described thus: Quantitative High-Throughput drug screen in 47 multiple myeloma cell lines against the NCATS MIPE library collection: ARD_JJKsccE7 cell viability assay (AID 1918929; note: potency is the fitted concentration of half-maximal effect). The procedure, abridged: as §1
Test [6] can be described thus: Quantitative High-Throughput drug screen in 47 multiple myeloma cell lines against the NCATS MIPE library collection: Karpas620_DSMZ cell viability assay (AID 1918959). Note: nearly all actives have a fitted effect of over 30% in size. Note: potency is the fitted concentration of half-maximal effect. An outline of the steps: (§2)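 Steps: seed 500 cells per well; pin-transfer MIPE 4.0 library; incubate 48 h at 37C, 5% CO2, humidified; add CellTiter-Glo, 5 min room temperature; read luminescence.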
Test [7] in a line: Quantitative High-Throughput drug screen in 47 multiple myeloma cell lines against the NCATS MIPE library collection: KMM1_JCRB cell viability assay (AID 1918960). Note: nearly all actives have a fitted effect of over 30% in size. Note: potency is the fitted concentration of half-maximal effect. An outline of the steps:
(§3)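 Cell viability inhibition in this qHTS is measured via ATP content (CellTiter-Glo) after 48 h drug exposure at 37 °C. Wells hold 500 cells; DMSO-treated wells define 100% and medium-only wells 0%.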

The nature of test [8]: Quantitative High-Throughput drug screen in 47 multiple myeloma cell lines against the NCATS MIPE library collection: JIM1_ECACC cell viability assay (AID 1918964; note: potency is the fitted concentration of half-maximal effect). An outline of the steps:
as §1

Test [9] in a line: Quantitative High-Throughput drug screen in 47 multiple myeloma cell lines against the NCATS MIPE library collection: JJN3_DSMZ cell viability assay (AID 1918966; note: potency is the fitted concentration of half-maximal effect; nearly all actives have a fitted effect of over 50% in size). The procedure, abridged: as §1
Test [10] is described as follows: Quantitative High-Throughput drug screen in 47 multiple myeloma cell lines against the NCATS MIPE library collection: Karpas25_ECACC cell viability assay (AID 1918968; note: potency is the fitted concentration of half-maximal effect; nearly all actives have a fitted effect of over 35% in size). An outline of the steps:
as §1

The nature of test [11]: Quantitative High-Throughput drug screen in 47 multiple myeloma cell lines against the NCATS MIPE library collection: FR4_PLB cell viability assay (AID 1918924; note: nearly all actives have a fitted effect of over 35% in size; note: potency is the fitted concentration of half-maximal effect). The procedure, abridged: as §2
A short description of test [12]: Quantitative High-Throughput drug screen in 47 multiple myeloma cell lines against the NCATS MIPE library collection: EJM_DSMZ cell viability assay (AID 1918926; note: nearly all actives have a fitted effect of over 30% in size; note: potency is the fitted concentration of half-maximal effect). The procedure, abridged: as §1
The nature of test [13]: Quantitative High-Throughput drug screen in 47 multiple myeloma cell lines against the NCATS MIPE library collection: ARP1_JJKsccF8 cell viability assay (AID 1918928; note: nearly all actives have a fitted effect of over 40% in size; note: potency is the fitted concentration of half-maximal effect). The procedure, abridged:
as §3

Test [14] can be described thus: Quantitative High-Throughput drug screen in 47 multiple myeloma cell lines against the NCATS MIPE library collection: INA6_PLB cell viability assay (AID 1918965; note: potency is the fitted concentration of half-maximal effect; nearly all actives have a fitted effect of over 55% in size). An outline of the steps:
as §1

The nature of test [15]: Quantitative High-Throughput drug screen in 47 multiple myeloma cell lines against the NCATS MIPE library collection: H1112_PLB cell viability assay (AID 1918967; note: nearly all actives have a fitted effect of over 30% in size; note: potency is the fitted concentration of half-maximal effect). An outline of the steps: as §1
Test [16] in a line: Quantitative High-Throughput drug screen in 47 multiple myeloma cell lines against the NCATS MIPE library collection: AMO1_DSMZ cell viability assay (AID 1918927). The procedure, abridged:
as §1

Test [17] is described as follows: Quantitative High-Throughput drug screen in 47 multiple myeloma cell lines against the NCATS MIPE library collection: KHM11_PLB cell viability assay (AID 1918962). Note: potency is the fitted concentration of half-maximal effect; nearly all actives have a fitted effect of over 35% in size. The procedure, abridged: as §2
The nature of test [18]: Quantitative High-Throughput drug screen in 47 multiple myeloma cell lines against the NCATS MIPE library collection: JIM3_ECACC cell viability assay (AID 1918963; note: nearly all actives have a fitted effect of over 35% in size; note: potency is the fitted concentration of half-maximal effect). The procedure, abridged: as §2
The nature of test [19]: Quantitative High-Throughput drug screen in 47 multiple myeloma cell lines against the NCATS MIPE library collection: KMS27_JCRB cell viability assay (AID 1918970). Note: nearly all actives have a fitted effect of over 30% in size. Note: potency is the fitted concentration of half-maximal effect. An outline of the steps:
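ATP-based viability (CellTiter-Glo luminescence) is measured in cells treated 48 h with approved and investigational drugs at 37 °C. Controls are DMSO-only wells for full viability and media-only wells for none.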

Records with an inconclusive call do not appear. Activity calls are given as the source filed them. Calls come from the whole dose curve; as a rule, active = well fitted curve in the direction sought with a large enough effect; inconclusive = small, poorly fitted or top-dose-only effect, or another doubt; inactive = no such curve, though single readings can be large; an effect the other way counts as inactive or inconclusive.

For the compound `O=C(Nc1cccc(Br)c1)c1cccc(S(=O)(=O)N2CCCCCC2)c1`, the Potency entry in test [1] and in test [2] was “inactive” each time. In addition, the compound was called inactive in test [3]. The Potency in test [4] was 18.7 µM (active); in test [5], 16.6 µM (active); in test [6] it was 20.9 µM (active); in [7], 16.6 µM (active); in test [8] it was 7.43 µM (active); in test [9] it was 20.9 µM (active). In addition, the Potency in [10] was 18.7 µM (active).

On to `NC(=O)c1cnc(-c2ccc(C3(N)CCC3)cc2)c(-c2ccccc2)c1`, for which the Potency entry in [1], in [2] and in test [11] was “inactive” each time. Also, the compound was classed as inactive in test [3]. Besides, the Potency in test [4] was 6.62 µM (active); in test [12], 1.66 µM (active); in test [13], 8.33 µM (active); in test [14] it was 10.5 µM (active); in test [15], 4.18 µM (active); in test [10], 13.2 µM (active).

Regarding `NC(=O)c1cccc(-c2cc(Nc3ccc(OC(F)(F)F)cc3)ncn2)c1`, the Potency entry in [1] and in test [2] was “inactive” throughout. Besides, the compound was called inactive in [3]. In addition, the Potency is 18.7 µM (active) in test [4]; 18.7 µM (active) in [16]; 14.8 µM (active) in test [5]; 26.4 µM (active) in test [6]; 14.8 µM (active) in test [7]; 14.8 µM (active) in test [17]. Moreover, the Potency in test [18] was 18.7 µM (active); in test [10] it was 8.33 µM (active); in test [19], 18.7 µM (active).

`CC(C)n1nc(-c2ccc3oc(N)nc3c2)c2c(N)ncnc21`: the Potency entry in [1] and in test [2] was “inactive” each time. In addition, the result in test [3] was inactive. For the same compound, the Potency in test [4] was 0.0059 µM (active); in test [6], 1.18 µM (active); in [18], 0.0074 µM (active); in test [14], 0.0093 µM (active); in test [9] it was 0.0074 µM (active).

Consider `CC(=O)O[C@]1(C(C)=O)CC[C@H]2[C@@H]3C=C(Cl)C4=CC(=O)[C@@H]5C[C@@H]5[C@]4(C)[C@H]3CC[C@@]21C`, for which, in test [2], the Potency entry was “inactive”. Besides, the call in test [3] was inactive.

As to `CC(=O)CCCCn1c(=O)c2c(ncn2C)n(C)c1=O`, the Potency result in test [2] is “inactive”. In test [3], the compound was classed as inactive.

As for `CC(C)(C)Cn1c(N)nc2ccc(-c3[nH]c(C(C)(C)C)nc3-c3ccc(F)cc3)nc21`, the results for the Potency in test [1] and in test [15] were 1.89 µM (active) and 20.9 µM (active), respectively. In addition, the Potency result in test [2], in test [7], in test [8] and in [19] was “inactive” each time. For the same compound, in [3], the call was inactive.

On to `CCN1CCC[C@H]1CNC(=O)c1cc(S(N)(=O)=O)ccc1OC`, for which the Potency result in test [2] was “inactive”. Further, in [3], the compound was classed as inactive.

Turning to `O=C(Nc1ccccc1-c1cn2c(CN3CCNCC3)csc2n1)c1cnc2ccccc2n1`, the Potency entry in [1], in test [2], in test [5], in [6], in test [7] and in [19] was “inactive” each time. The outcome in [3] was inactive. Also, the Potency was 9.35 µM (active) in [11]; 4.69 µM (active) in test [4]; 20.9 µM (active) in test [12]; 23.5 µM (active) in test [13]; 8.33 µM (active) in test [17]; 2.96 µM (active) in [8]. The Potency in [15] was 9.35 µM (active); in test [10], 5.9 µM (active).

`COc1ccc(Cc2ccc(NC(N)=O)cc2)cc1-c1cccc(Cl)c1`: the Potency entry in [1], in test [2], in test [11], in [12], in test [13] and in test [18] was “inactive” in each case. In addition, in [15], the Potency result is “inactive”. Moreover, the compound was classed as inactive in [3].

As to `CC[C@]1(O)C[C@@H]2CN(CCc3c([nH]c4ccccc34)[C@@](C(=O)OC)(c3cc4c(cc3OC)N(C)[C@H]3[C@@](O)(C(=O)OC)[C@H](OC(C)=O)[C@]5(CC)C=CCN6CC[C@]43[C@@H]65)C2)C1`, the Potency result in test [2] was “inactive”.
